The source of these data is PubChem BioAssay AID624331 (National Center for Advancing Translational Sciences (NCATS), 2012).

Molecules are shown by their SMILES. Results filed as inconclusive are left out. Where a call stands in place of a potency, no number is given. The source made the active and inactive calls. The call rests on the fitted dose curve; in most records, active means well fitted activation curve with a large enough effect; inconclusive means small, poorly fitted or top-dose-only effect; inactive means no such curve, though single readings can be large or run the other way.

This test in a line: qHTS assay for re-activators of p53 using a Luc reporter: Hit Validation with no p53 Expressed. To be noted: p53-null cells, luciferase reporter counter-screen; series mostly up to 46.1 µM. A digest of the protocol: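 Counter-screen of primary hits in a cell line not transfected with p53, in Opti-MEM with 10% FBS; compounds at several concentrations (10 mM stock, 1:5; top 46.1 µM in well), 24 h at 37 deg C, 5% CO2. Luminescence read after 10 min with Amplite reagent.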

`c1ccc2oc(C3=NNC(=NC4CC4)SC3)cc2c1`: the Potency entry is “inactive”.

With `Cc1ccc(C)c(C(=O)COC(=O)c2n[nH]c3ccccc23)c1`, the Potency result is “inactive”.

`CCc1ccc2[nH]c(=O)c(CN(CCN(CC)CC)C(=O)NC3CCCCC3)cc2c1`: the Potency result is “inactive”.
